Assay results: PubChem BioAssay (NCI)
Compounds without any hit were thinned out: in the full panel of roughly 79,000, 15% have a hit. Active and inactive are the calls of the source. Rule as the data show it: active = growth inhibition above about 70%; inactive = the rest.

Columns and labels:
[1] = NCI Yeast Anticancer Drug Screen. Data for the rad52 strain (AID 147);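 also: 0% = growth of vehicle-treated control cultures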; conditions: S. cerevisiae rad52 mutant growth inhibition, stronger effect = higher value
Method in brief: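 Growth of repair-deficient yeast cells was compared between compound-treated and vehicle-treated cultures to give percent inhibition.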

[2] = NCI Yeast Anticancer Drug Screen. Data for the wt1 strain (AID 149);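 also: 0% = growth of vehicle-treated wt1 cultures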; conditions: S. cerevisiae wt1 strain (SPY 50644) growth inhibition, stronger effect = higher value
Method in brief: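 Yeast wt1 strain exposed to compounds; growth inhibition measured relative to vehicle-treated controls.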

[3] = NCI Yeast Anticancer Drug Screen. Data for the rad50EPP+ strain (AID 151);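 also: 0% = growth of vehicle-treated control cultures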; conditions: S. cerevisiae rad50 mutant strain, stronger effect = higher value
Method in brief: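 Measured: growth inhibition of rad50EPP+ yeast. Reference: vehicle-treated controls. Screen uses strains with defined genetic alterations in DNA damage repair or cell cycle control.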

[4] = NCI Yeast Anticancer Drug Screen. Data for the mgt1 strain (AID 153); conditions: S. cerevisiae mgt1 mutant growth inhibition, stronger effect = higher value
Method in brief: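 Compounds were applied to mgt1 mutant yeast, and growth was then compared against vehicle-treated control cultures to give percent inhibition.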

[5] = NCI Yeast Anticancer Drug Screen. Data for the rad50 strain (AID 155);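 also: 0% = growth of vehicle-only cultures of the same strain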; conditions: S. cerevisiae rad50 strain growth inhibition, stronger effect = higher value
Method in brief: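 Yeast carrying a defined DNA repair defect were exposed to test compounds, and growth was compared with vehicle-treated controls to give percent inhibition.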

[6] = NCI Yeast Anticancer Drug Screen. Data for the mec2-1 strain (AID 157); conditions: S. cerevisiae mec2-1 strain, stronger effect = higher value
Method in brief: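 Compounds were applied to mec2-1 yeast cells. Their growth was then compared with that of vehicle-treated cultures to give growth inhibition.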

[7] = NCI Yeast Anticancer Drug Screen. Data for the sgs1 mgt1 strain (AID 161);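 also: 0% = growth of cultures given vehicle only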; conditions: S. cerevisiae sgs1 mgt1 strain, stronger effect = higher value
Method in brief: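 Percent growth inhibition was derived by comparing compound-exposed mutant yeast with vehicle-exposed cultures. The strain carries alterations in DNA damage repair.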

[8] = NCI Yeast Anticancer Drug Screen. Data for the CLN2oe strain (AID 163);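 also: 0% = growth of vehicle-only control cultures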; conditions: S. cerevisiae CLN2oe strain, stronger effect = higher value
Method in brief: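 Cells of an engineered yeast line with disturbed cell-cycle regulation are treated with compound. Inhibition of growth is then calculated relative to the vehicle-treated reference.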

[9] = NCI Yeast Anticancer Drug Screen. Data for the cln2 rad14 strain (AID 165);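 also: 0% = growth equal to vehicle treated cultures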; conditions: S. cerevisiae cln2 rad14 strain, stronger effect = higher value
Method in brief: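 Strain: cln2 rad14 yeast, altered in cell cycle control and DNA damage repair. Read-out: growth inhibition vs vehicle.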

[10] = NCI Yeast Anticancer Drug Screen. Data for the bub3 strain (AID 167); conditions: S. cerevisiae bub3 mutant strain, stronger effect = higher value
Method in brief: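 Compounds were applied to a genetically altered yeast strain carrying a cell-cycle control defect. Growth inhibition was scored against vehicle-treated controls.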

[11] = NCI Yeast Anticancer Drug Screen. Data for the wt2 strain (AID 169);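 also: 0% = growth of vehicle-treated yeast cultures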; conditions: S. cerevisiae wt2 strain growth inhibition, stronger effect = higher value
Method in brief: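 Growth of compound-treated yeast is measured and expressed as inhibition relative to vehicle-only controls.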

[12] = NCI Yeast Anticancer Drug Screen. Data for the mlh1 strain (AID 171);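 also: 0% = growth of vehicle-treated control cultures of the same strain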; conditions: S. cerevisiae mlh1 strain growth inhibition, stronger effect = higher value
Method in brief: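 Test agents were incubated with yeast bearing a defined DNA damage repair or cell cycle control alteration; values are growth inhibition normalised to vehicle-treated cultures.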

[13] = NCI Yeast Anticancer Drug Screen. Data for the sgs1 strain (AID 173);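 also: 0% = growth of vehicle-only control cultures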; conditions: S. cerevisiae sgs1 mutant, stronger effect = higher value
Method in brief: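 Strain with an altered DNA repair or cell cycle pathway exposed to compound. Growth then measured. Value = inhibition versus vehicle control.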

[14] = NCI Yeast Anticancer Drug Screen. Data for the mlh1 rad18 strain (AID 175); conditions: S. cerevisiae mlh1 rad18 strain growth inhibition, stronger effect = higher value
Method in brief: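 A repair-deficient yeast strain is exposed to test compound, and growth is scored relative to vehicle-treated controls.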

[15] = NCI Yeast Anticancer Drug Screen. Data for the rad18 strain (AID 177); conditions: S. cerevisiae rad18 mutant growth inhibition, stronger effect = higher value
Method in brief: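 DNA-repair-defective yeast; compound treatment; growth inhibition scored against vehicle.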

[16] = at 5.0 µM (retest, dose inferred, filed as 0.5)
[17] = at 50.0 µM (retest, dose inferred, filed as 5.0)

Measured: growth inhibition

Cc1ccccc1N=C(NO)c1ccccc1
active: [1]; at 100.0 µM 97% | [2]; at 100.0 µM 93% | [4]; at 100.0 µM 95% | [5]; at 50.0 µM 90.6% | [5]; at 100.0 µM 97% | [6]; at 50.0 µM 82.8% | [6]; at 100.0 µM 97% | [7]; at 50.0 µM 80% | [8]; at 100.0 µM 95% | [9]; at 50.0 µM 74.2% | [10]; at 50.0 µM 76.8% | [10]; at 100.0 µM 94% | [11]; at 100.0 µM 94% | [12]; at 100.0 µM 95% | [13]; at 100.0 µM 98% | [14]; at 50.0 µM 92.9% | [15]; at 100.0 µM 96%
inactive: [1]; at 1.2 µM 10% | [1]; at 3.7 µM 9% | [1]; at 11.0 µM 22% | [1]; at 33.0 µM 60% | [2]; at 1.2 µM 0% | [2]; at 3.7 µM -4% | [2]; at 11.0 µM -6% | [2]; at 33.0 µM 9% | [3]; at 1.2 µM 1% | [3]; at 3.7 µM 6% | [3]; at 11.0 µM 15% | [3]; at 33.0 µM 42% | [3]; at 100.0 µM 67% | [4]; at 1.2 µM 0% | [4]; at 3.7 µM -4% | [4]; at 11.0 µM -4% | [4]; at 33.0 µM 30% | [5]; at 1.2 µM 8% | [5]; at 3.7 µM 15% | [5]; [16] -141% | [5]; at 11.0 µM 31% | [5]; at 33.0 µM 59% | [5]; [17] 33% | [6]; at 1.2 µM 1% | [6]; at 3.7 µM 0% | [6]; [16] -44% | [6]; at 11.0 µM -5% | [6]; at 33.0 µM 49% | [6]; [17] 14% | [7]; [16] -61% | [7]; [17] 49% | [8]; at 1.2 µM -3% | [8]; at 3.7 µM -5% | [8]; at 11.0 µM -2% | [8]; at 33.0 µM 20% | [9]; [16] -56% | [9]; [17] 20% | [10]; at 1.2 µM 3% | [10]; at 3.7 µM -1% | [10]; [16] -67% | [10]; at 11.0 µM -5% | [10]; at 33.0 µM 5% | [10]; [17] 37% | [11]; at 1.2 µM -3% | [11]; at 3.7 µM -3% | [11]; at 11.0 µM -4% | [11]; at 33.0 µM 20% | [12]; at 1.2 µM 1% | [12]; at 3.7 µM 2% | [12]; at 11.0 µM 2% | [12]; at 33.0 µM 31% | [13]; at 1.2 µM 1% | [13]; at 3.7 µM 6% | [13]; at 11.0 µM 15% | [13]; at 33.0 µM 62% | [14]; [16] -122% | [14]; [17] 29% | [15]; at 1.2 µM 1% | [15]; at 3.7 µM 2% | [15]; at 11.0 µM 11% | [15]; at 33.0 µM 35%
